Measurements published in PubChem BioAssay (NCATS).
Inconclusive results are not listed. Activity calls are given as the source filed them. Unless noted, calls follow the shape of the dose curve; as a rule, active = well fitted curve in the direction sought with a large enough effect; inconclusive = small, poorly fitted or top-dose-only effect, or another doubt; inactive = no such curve, though single readings can be large; an effect the other way counts as inactive or inconclusive.

Experiments:
[1] = qHTS assay for small molecule agonists of retinoid X receptor alpha signaling (AID 588544; calls by dose curve;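 as to activation: 0% = DMSO basal wells and 100% = reference agonist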); conditions: HEK293T RXRa-UAS-bla, beta-lactamase reporter, 18 h; 530 nm emission
[2] = biological target: Retinoic acid receptor RXR-alpha (Homo sapiens) (UniProt P19793); experiment: as above; conditions: HEK293T RXRa-UAS-bla, beta-lactamase reporter, 18 h; series mostly up to 76.7 µM
Retinoic acid receptor RXR-alpha (Homo sapiens), sequence (P19793 whole entry, looked up): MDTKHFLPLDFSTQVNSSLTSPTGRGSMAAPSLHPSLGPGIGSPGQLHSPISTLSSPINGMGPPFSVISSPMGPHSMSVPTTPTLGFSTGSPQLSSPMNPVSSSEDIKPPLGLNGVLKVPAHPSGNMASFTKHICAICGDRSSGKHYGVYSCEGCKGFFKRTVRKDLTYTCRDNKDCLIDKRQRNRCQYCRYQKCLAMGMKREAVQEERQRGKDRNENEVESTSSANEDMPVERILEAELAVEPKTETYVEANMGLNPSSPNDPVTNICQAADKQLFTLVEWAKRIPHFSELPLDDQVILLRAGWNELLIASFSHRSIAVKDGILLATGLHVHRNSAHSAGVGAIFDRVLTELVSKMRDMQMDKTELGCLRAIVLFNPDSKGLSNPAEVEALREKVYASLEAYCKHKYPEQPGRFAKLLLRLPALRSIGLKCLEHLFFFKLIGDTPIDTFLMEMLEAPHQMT

[3] = biological target: Thyroid hormone receptor beta (Homo sapiens) (UniProt P10828); experiment: qHTS assay for small molecule agonists of thyroid hormone receptor beta signaling (AID 588545; calls by dose curve); conditions: TR-UAS-bla GripTite HEK 293, beta-lactamase ratio, agonist mode, 18 h, percent of T3 response, DMSO as zero; series mostly up to 76.7 µM
Thyroid hormone receptor beta (Homo sapiens), sequence (P10828 whole entry, looked up): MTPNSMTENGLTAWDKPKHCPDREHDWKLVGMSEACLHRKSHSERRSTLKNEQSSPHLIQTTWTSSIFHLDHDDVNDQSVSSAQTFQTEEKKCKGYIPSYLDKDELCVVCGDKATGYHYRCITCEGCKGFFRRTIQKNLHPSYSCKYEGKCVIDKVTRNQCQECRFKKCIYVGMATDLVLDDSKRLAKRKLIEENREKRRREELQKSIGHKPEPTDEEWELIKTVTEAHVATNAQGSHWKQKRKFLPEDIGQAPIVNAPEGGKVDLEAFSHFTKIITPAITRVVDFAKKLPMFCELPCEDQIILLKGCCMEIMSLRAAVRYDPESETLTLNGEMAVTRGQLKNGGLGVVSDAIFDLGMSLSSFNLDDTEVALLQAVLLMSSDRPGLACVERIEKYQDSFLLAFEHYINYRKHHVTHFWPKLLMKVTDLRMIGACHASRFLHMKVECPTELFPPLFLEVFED
Outline: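 HEK 293 TR-UAS-bla; agonist mode; 18 hrs, 37 C; CCF4, ex 405/em 460 and 530 nm; norm. T3 10 nM = 100%, DMSO = 0%; Hill fit → EC50, efficacy.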

[4] = biological target: Thyroid hormone receptor beta (Homo sapiens) (UniProt P10828); experiment: qHTS assay for small molecule antagonists of thyroid hormone receptor beta signaling (AID 588547; active = well fitted inhibition curve with a large enough effect in the signal ratio, with a control signal flat, not every such curve was filed as active; the % refers to the signal ratio;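 also: cells stimulated with 0.4 nM T3 agonist during compound exposure; % is scaled to controls: 0 for no effect and ±100 for the full control effect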); conditions: TR-UAS-bla HEK293, beta-lactamase ratio, antagonist mode, 18 h
Outline: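 TR-UAS-bla GripTite HEK293 cells in 2% charcoal/dextran FBS medium; compounds 0.59 nM to 92 uM with T3 at 0.4nM final, 18 h at 37 C. Beta-lactamase read by CCF4 fluorescence (460/530 nm); Hill fits gave IC50 and efficacy.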

[5] = biological target: Voltage-gated inwardly rectifying potassium channel KCNH2 (Homo sapiens) (UniProt Q12809); experiment: qHTS Assay for Small Molecule Inhibitors of the Human hERG Channel Activity (AID 588834); conditions: U2OS BacMam hERG, FluxOR thallium flux fluorescence; series mostly up to 92.2 µM;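 also: top concentration of the series differs between compounds; % is scaled to controls: 0 for no effect and ±100 for the full control effect; lower thallium flux fluorescence means stronger hERG block; nearly all actives have a fitted effect of over 50% in size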
Voltage-gated inwardly rectifying potassium channel KCNH2 (Homo sapiens), sequence (Q12809 whole entry, looked up): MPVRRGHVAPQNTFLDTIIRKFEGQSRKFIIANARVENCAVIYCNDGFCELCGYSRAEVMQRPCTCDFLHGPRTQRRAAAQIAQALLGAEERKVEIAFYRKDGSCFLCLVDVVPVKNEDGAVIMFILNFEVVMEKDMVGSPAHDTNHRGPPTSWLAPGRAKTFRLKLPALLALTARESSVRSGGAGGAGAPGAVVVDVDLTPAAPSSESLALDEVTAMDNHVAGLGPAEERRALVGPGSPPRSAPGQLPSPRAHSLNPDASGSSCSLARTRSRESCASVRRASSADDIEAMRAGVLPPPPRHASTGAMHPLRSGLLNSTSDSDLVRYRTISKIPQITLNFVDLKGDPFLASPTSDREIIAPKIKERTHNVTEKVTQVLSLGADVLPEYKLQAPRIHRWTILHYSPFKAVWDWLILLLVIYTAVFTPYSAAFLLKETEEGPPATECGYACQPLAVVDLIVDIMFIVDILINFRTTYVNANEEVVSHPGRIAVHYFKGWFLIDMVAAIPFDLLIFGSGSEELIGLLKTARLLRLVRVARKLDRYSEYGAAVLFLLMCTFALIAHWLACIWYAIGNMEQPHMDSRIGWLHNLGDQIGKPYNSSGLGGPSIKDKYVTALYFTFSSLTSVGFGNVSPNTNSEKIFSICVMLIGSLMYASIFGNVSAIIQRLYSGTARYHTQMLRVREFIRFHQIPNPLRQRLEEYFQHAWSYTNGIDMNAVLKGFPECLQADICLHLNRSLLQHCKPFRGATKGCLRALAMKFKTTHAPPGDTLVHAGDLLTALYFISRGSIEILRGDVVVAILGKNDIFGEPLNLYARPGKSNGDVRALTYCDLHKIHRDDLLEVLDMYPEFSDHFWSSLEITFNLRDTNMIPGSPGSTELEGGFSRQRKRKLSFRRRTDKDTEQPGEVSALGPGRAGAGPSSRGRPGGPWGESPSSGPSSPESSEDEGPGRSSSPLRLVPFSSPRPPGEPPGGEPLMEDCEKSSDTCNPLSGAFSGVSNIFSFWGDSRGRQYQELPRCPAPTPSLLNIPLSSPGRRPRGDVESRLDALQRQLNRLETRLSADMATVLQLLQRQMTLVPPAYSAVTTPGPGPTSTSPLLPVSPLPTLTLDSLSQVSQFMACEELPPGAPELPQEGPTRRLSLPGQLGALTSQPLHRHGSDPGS
Outline: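 hERG-BacMam U2OS, 2000 cells/well; 0.7X FluxOR loading 1 hr RT dark; cpd ~10 min 37 °C; stim buffer; FDSS fluorescence 2 min @ 1 s; AC50 Hill fit.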

[6] = qHTS assay for small molecule activators of the p53 signaling pathway (AID 651743; active = well fitted activation curve with a large enough effect in the signal ratio, not every such curve was filed as active; the % refers to the signal ratio; also: % of control where 0% means no effect); conditions: HCT-116 p53RE-bla, beta-lactamase FRET ratio, 16 h; stronger effect = higher value
Outline: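 HCT-116 p53RE-bla, 4,000 cells/well; 5 h settle; cpd/DMSO 16 h, 37 C; LiveBLAzer B/G 2 h RT; fluorescence intensity.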

[7] = qHTS assay for small molecule activators of the nuclear factor-kappa B (NF-kB) signaling pathway (AID 651749; active = well fitted activation curve with a large enough effect in the signal ratio; the % refers to the signal ratio; also: % of control where 0% means no effect); conditions: NF-kB-bla ME-180 cells, beta-lactamase FRET ratio, 16 h; stronger effect = higher value
Outline: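 Incubation lasted 16 hr at 37C in 5% CO2 after 23 nL compound addition to ME-180 NF-kB-bla cells. Activation appears as beta-lactamase-mediated FRET loss.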

[8] = qHTS assay for small molecule disruptors of the mitochondrial membrane potential - 1 hr assay (AID 651754; calls by dose curve; also: % is scaled to controls: 0 for no effect and ±100 for the full control effect; nearly all actives have a fitted effect of over 35% in size); conditions: series mostly up to 92.2 µM
Outline: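 Steps: seed HepG2 cells and let attach overnight; pin-transfer compound or vehicle; incubate 1 hr at 37C; add Mito-MPS dye for 30 min; read two-channel fluorescence for monomer and aggregate forms.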

[9] = qHTS assay for small molecule disruptors of the mitochondrial membrane potential - 5 hr assay (AID 651755; calls by dose curve; also: % is scaled to controls: 0 for no effect and ±100 for the full control effect; nearly all actives have a fitted effect of over 40% in size); conditions: JC-1-type ratio dye; series mostly up to 92.2 µM
Outline: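 HepG2 cells (2,000/well), attached overnight, exposed to compound 5 hr at 37C, then Mito-MPS dye 30 min. Fluorescence read for monomers (490/535 nm) and aggregates (540/590 nm).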

[10] = biological target: Tumor necrosis factor (Homo sapiens) (UniProt P01375); experiment: qHTS assay to identify small molecules that stimulate Tumor Necrosis Factor-alpha (TNF-alpha) secretion (AID 651757; active = well fitted curve in the direction sought with a large enough effect in the signal ratio; the % refers to the signal ratio; also: 0% is about no effect); conditions: Human cells, HTRF 665/615 ratio; series mostly up to 92.2 µM
Tumor necrosis factor (Homo sapiens), sequence (P01375 whole entry, looked up): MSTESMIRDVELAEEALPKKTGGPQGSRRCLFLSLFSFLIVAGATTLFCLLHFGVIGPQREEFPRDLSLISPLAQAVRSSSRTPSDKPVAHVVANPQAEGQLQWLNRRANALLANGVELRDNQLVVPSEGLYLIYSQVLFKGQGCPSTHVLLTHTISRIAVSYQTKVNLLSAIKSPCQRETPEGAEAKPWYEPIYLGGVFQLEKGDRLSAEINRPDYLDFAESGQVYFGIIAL
Outline: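 Secreted TNF-alpha from compound-treated THP-1 cells (17 hrs, 37 C) was quantified with a homogeneous time-resolved fluorescence antibody assay.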

[11] = qHTS assay to identify small molecules that stimulate interleukin-8 (IL-8) secretion (AID 651758; active = well fitted activation curve with a large enough effect in the signal ratio; the % refers to the signal ratio; also: 0% is about no effect); conditions: HTRF ratio (665/615); series mostly up to 92.2 µM
Outline: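 THP-1 cells (2000/well) exposed to compound 16 h at 37 C; secreted IL-8 then detected by HTRF with cryptate- and XL665-labelled anti-IL-8 antibody pair after 1-3 h at room temperature.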

[12] = qHTS assay for environmental chemicals that activate the Aryl hydrocarbon Receptor (AhR) signaling pathway (AID 651777); conditions: 1A2-DRE human hepatoma cells, luciferase, 24 h; activation: stronger effect = higher value; also: % of control where 0% means no effect; nearly all actives have a fitted effect of over 15% in size
Outline: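 Following a 24 hr incubation with test chemicals at 37 C and 5% CO2, 1A2-DRE human hepatoma cells received One-Glo reagent; after 30 min at room temperature, luciferase output reflected CYP1A2 induction via AhR.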

[13] = biological target: Peroxisome proliferator-activated receptor alpha (Homo sapiens) (UniProt Q07869); experiment: qHTS assay for small molecule agonists of the peroxisome proliferator-activated receptor alpha (PPARalpha) signaling pathway (AID 651778); conditions: PathHunter PPARalpha complementation, chemiluminescence, 6 h; stronger effect = higher value; also: % of control where 0% means no effect
Peroxisome proliferator-activated receptor alpha (Homo sapiens), sequence (Q07869 whole entry, looked up, the tested form may be a part): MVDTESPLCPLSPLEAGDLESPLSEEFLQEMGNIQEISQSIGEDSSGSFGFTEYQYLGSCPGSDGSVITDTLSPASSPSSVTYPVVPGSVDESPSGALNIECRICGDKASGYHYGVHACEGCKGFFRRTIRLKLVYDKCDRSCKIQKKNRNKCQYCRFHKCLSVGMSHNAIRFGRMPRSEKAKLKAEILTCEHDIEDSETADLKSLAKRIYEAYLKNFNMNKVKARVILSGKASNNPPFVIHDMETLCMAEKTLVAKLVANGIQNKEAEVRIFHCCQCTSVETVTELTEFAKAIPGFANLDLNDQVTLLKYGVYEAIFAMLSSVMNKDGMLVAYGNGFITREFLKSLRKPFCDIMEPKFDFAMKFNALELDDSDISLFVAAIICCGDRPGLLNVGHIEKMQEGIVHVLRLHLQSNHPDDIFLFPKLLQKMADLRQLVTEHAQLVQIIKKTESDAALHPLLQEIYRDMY
Outline: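 Enzyme-fragment complementation assay in which ligand-bound PPARalpha translocates and forms an active enzyme that generates chemiluminescence. Cells were plated overnight, exposed to compound for 6 hr at 37 C, and then given detection reagent for 60 min at room temperature.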

[14] = biological target: Nuclear receptor ROR-gamma (Homo sapiens) (UniProt P51449); experiment: qHTS assay for small molecule antagonists of the retinoid-related orphan receptor gamma (ROR-gamma) signaling pathway (AID 651802); conditions: ROR-gamma antagonist cell reporter assay; series mostly up to 92.2 µM;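 also: CHO cells with doxycycline-induced ROR-gamma expression; % is scaled to controls: 0 for no effect and ±100 for the full control effect; nearly all actives have a fitted effect of over 60% in size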
Nuclear receptor ROR-gamma (Homo sapiens), sequence (P51449 whole entry, looked up): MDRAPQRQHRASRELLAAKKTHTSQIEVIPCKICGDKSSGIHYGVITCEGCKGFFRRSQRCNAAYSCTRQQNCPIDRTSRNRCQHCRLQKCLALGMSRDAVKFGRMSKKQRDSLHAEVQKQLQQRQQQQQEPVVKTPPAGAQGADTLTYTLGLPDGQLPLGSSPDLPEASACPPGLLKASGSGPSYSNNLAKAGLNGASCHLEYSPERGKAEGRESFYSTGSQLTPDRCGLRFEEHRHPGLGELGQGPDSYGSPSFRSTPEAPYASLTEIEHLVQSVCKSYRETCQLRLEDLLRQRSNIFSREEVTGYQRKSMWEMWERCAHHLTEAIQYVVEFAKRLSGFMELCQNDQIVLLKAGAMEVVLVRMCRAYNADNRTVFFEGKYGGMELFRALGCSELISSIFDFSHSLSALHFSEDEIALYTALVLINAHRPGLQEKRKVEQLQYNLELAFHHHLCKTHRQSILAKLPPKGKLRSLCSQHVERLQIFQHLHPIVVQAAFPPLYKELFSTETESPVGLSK
Outline: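 Antagonism is scored as a fall in luminescence from a RORE-luciferase reporter in CHO cells expressing ROR under a TET-inducible promoter, measured 16hr after doxycycline induction in the presence of compound.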

[15] = qHTS assay for small molecule agonists of the antioxidant response element (ARE) signaling pathway measured by Nrf2-dependant transcriptional activity (AID 720636; active = well fitted curve in the direction sought with a large enough effect in the repeat runs; an effect the other way counts as inactive or inconclusive;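 also: HepG2 cells with an ARE-driven luciferase reporter; % of control where 0% means no effect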); conditions: ARE-luc HepG2, Nrf2 luciferase reporter, 16 h; series mostly up to 92.4 µM
Outline: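 ONE-Glo luminescence, read 30 min after reagent addition at room temperature, reflected ARE reporter activity in HepG2 cells that had been incubated with compound for 16 hr at 37 C in 1% dialyzed FBS.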

[16] = qHTS assay for small molecule antagonists of the retinoid-related orphan receptor gamma (ROR-gamma) signaling pathway - cell viability counter screen (AID 720652; active = well fitted curve in the direction sought with a large enough effect in the repeat runs; an effect the other way counts as inactive or inconclusive;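 also: CHO reporter cells with doxycycline-induced ROR-gamma expression; compound exposure lasted 16 hr before ATP read; % is scaled to controls: 0 for no effect and ±100 for the full control effect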); conditions: RORgamma reporter cell line viability counter screen; series mostly up to 92.2 µM
Outline: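 Cytotoxicity is quantified via intracellular ATP (CellTiter-Glo luminescence) in doxycycline-induced CHO ROR response element-luciferase reporter cells treated with compound for 16 hr at 37 C, 5% CO2.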

[17] = qHTS assay for small molecule agonists of the antioxidant response element (ARE) signaling pathway measured by Nrf2-dependant transcriptional activity - cell viability counter screen (AID 720653; active = well fitted curve in the direction sought with a large enough effect in the repeat runs; an effect the other way counts as inactive or inconclusive; also: % is scaled to controls: 0 for no effect and ±100 for the full control effect); conditions: ARE-bla HepG2 viability, CellTiter-Glo ATP luminescence, 16 h; stronger effect = lower value
Outline: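 ARE-bla HepG2 cells treated with compounds for 16 h at 37C; this counter screen measures viability as intracellular ATP by CellTiter-Glo luminescence after 30 min at room temperature.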

[18] = qHTS assay for small molecule antagonists of retinoid X receptor alpha signaling (AID 588546; active = well fitted inhibition curve with a large enough effect in the signal ratio, with a control signal flat, not every such curve was filed as active; the % refers to the signal ratio;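 also: cells stimulated with 9-cis-retinoic acid as agonist; % is scaled to controls: 0 for no effect and ±100 for the full control effect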); conditions: HEK293T RXRa-UAS-bla, beta-lactamase ratio, antagonist mode; measured here: W530 green channel, cytotoxicity proxy
Outline: (§1)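 Beta-lactamase reporter inhibition, read as CCF4 fluorescence ratio (ex 405, em 460/530 nm) after 2 h at RT. HEK293T UAS-bla cells, 2500/well, were stimulated with 9-cis-RA at 500 or 100 nM final alongside test compound for 18 h at 37 C.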

[19] = biological target: Retinoic acid receptor RXR-alpha (Homo sapiens) (UniProt P19793); experiment: as above; conditions: HEK293T RXRa-UAS-bla, beta-lactamase ratio, antagonist mode
Outline: as §1

[20] = qHTS assay for small molecule agonists of the antioxidant response element (ARE) signaling pathway (AID 651741; active = well fitted activation curve with a large enough effect in the signal ratio; the % refers to the signal ratio; also: % of control where 0% means no effect); conditions: HepG2 ARE-bla reporter, beta-lactamase FRET ratio, 16 h; series mostly up to 96 µM
Outline: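 HepG2 ARE-bla cells plated at 2,000 cells/well and incubated 5 h at 37 C/5% CO2 received 23 nL compound in DMSO. After 16 h at 37 C, LiveBLAzer B/G FRET substrate was applied for 2 h at room temperature and fluorescence read.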

Cc1cccc(C(=O)O)c1[N+](=O)[O-]
-4.96%: max response [1]
inactive: outcome [2] | outcome [3] | activity change % (negative = inhibition) [4] -11.8% | Potency [5] | activation [6] 1.31% | activation [7] -0.935% | Potency [8] | Potency [9] | Potency [10] | Potency [11] | activation [12] 1.97% | max response [13] -1.91% | Potency [14] | outcome [15] | Potency [16] | max response [17] 5.5%

Cc1ccccc1C(=O)O
inactive: outcome [2] | max response [19] 37.3% | activity change % (negative = inhibition) [4] -4.62% | Potency [5] | Potency [20] | activation [7] -1.6% | Potency [8] | Potency [9] | Potency [10] | activation [12] 0.336% | max response [13] -0.184% | outcome [15] | Potency [16] | max response [17] 0.515%
-19.5%: max response [1]
-2.02%: max response [18]

CCNS(=O)(=O)c1ccc(C)cc1
inactive: outcome [2] | max response [19] 3.72% | activity change % (negative = inhibition) [4] -4.68% | Potency [5] | Potency [20] | activation [6] -2.94% | Potency [9] | Potency [10] | activation [12] -1.7% | max response [13] -3.34% | Potency [14] | outcome [15] | Potency [16] | max response [17] -1.66%
0.888%: max response [18]
7.68%: max response [1]

O=Cc1ccc(Cl)cc1
-8%: max response [1]
-0.849%: max response [18]
inactive: outcome [2] | outcome [3] | max response [19] -5.61% | Potency [5] | activation [6] -0.245% | Potency [8] | Potency [9] | Potency [10] | Potency [11] | max response [13] -4.56% | outcome [15] | Potency [16] | max response [17] 7.47%

CCc1ccccc1O
-12.3%: max response [1]
inactive: outcome [2] | outcome [3] | max response [19] 5.77% | Potency [5] | activation [7] 0.236% | Potency [8] | Potency [9] | Potency [10] | activation [12] -0.147% | max response [13] -2.08% | Potency [14] | outcome [15] | Potency [16] | max response [17] 4.85%
-5.98%: max response [18]

Cc1ccc(N(C)C)cc1
inactive: outcome [2] | max response [19] 25.4% | activity change % (negative = inhibition) [4] 13.9% | Potency [5] | Potency [20] | activation [6] -2.63% | activation [7] -0.0617% | Potency [8] | Potency [9] | Potency [10] | Potency [11] | activation [12] 6.07% | max response [13] 2.84% | outcome [15] | Potency [16] | max response [17] -14.6%
5.65%: max response [1]
-1.89%: max response [18]

CC(=O)c1ccccc1[N+](=O)[O-]
inactive: outcome [2] | max response [19] 5.8% | activity change % (negative = inhibition) [4] 19.8% | Potency [5] | Potency [20] | Potency [8] | Potency [9] | Potency [10] | Potency [11] | activation [12] -0.15% | max response [13] -1% | Potency [14] | outcome [15] | Potency [16] | max response [17] -1.99%
5.46%: max response [18]
-16.2%: max response [1]

C/C=C1\CC2C=CC1C2 (stereo unspecified)
-9.1%: max response [1]
inactive: outcome [2] | max response [19] 6.71% | activity change % (negative = inhibition) [4] 2.19% | Potency [5] | Potency [20] | activation [6] 0.178% | activation [7] -0.076% | Potency [9] | Potency [10] | activation [12] -0.171% | max response [13] -5.32% | Potency [14] | outcome [15] | Potency [16]
-2.6%: max response [18]

CC(C)(C)OC=O
inactive: outcome [2] | max response [19] 2.16% | activity change % (negative = inhibition) [4] -8.86% | Potency [5] | Potency [20] | activation [6] -3.33% | Potency [8] | Potency [10] | Potency [11] | activation [12] -1.07% | max response [13] -0.442% | Potency [14] | outcome [15] | Potency [16]
-9.54%: max response [1]
-10.7%: max response [18]

c1ccc2[nH]cnc2c1
inactive: outcome [2] | outcome [3] | activity change % (negative = inhibition) [4] 2.62% | Potency [5] | activation [6] 0.533% | activation [7] 1.42% | Potency [8] | Potency [9] | Potency [10] | activation [12] 1.2% | max response [13] -1.28% | Potency [14] | outcome [15] | Potency [16] | max response [17] -6.28%
-10.3%: max response [1]

CC(O)CC(C)O (stereo unspecified)
inactive: outcome [2] | max response [19] 3.51% | activity change % (negative = inhibition) [4] -2.07% | Potency [5] | Potency [20] | activation [7] -0.133% | Potency [8] | Potency [10] | activation [12] -0.953% | max response [13] -0.949% | Potency [14] | outcome [15] | Potency [16] | max response [17] -7.28%
14.5%: max response [18]
-6.63%: max response [1]

Nc1ccccc1[N+](=O)[O-]
inactive: outcome [2] | max response [19] -0.391% | activity change % (negative = inhibition) [4] -6.45% | Potency [5] | Potency [20] | activation [6] -3.02% | activation [7] 0.892% | Potency [9] | Potency [10] | activation [12] -0.331% | outcome [15] | Potency [16] | max response [17] -18.4%
-4.62%: max response [1]
1.56%: max response [18]

CCCC=O
inactive: outcome [2] | max response [19] 14.7% | activity change % (negative = inhibition) [4] -7% | Potency [5] | activation [6] -2.76% | activation [7] -4.7% | Potency [8] | Potency [9] | Potency [10] | activation [12] -0.933% | max response [13] 2.48% | Potency [14] | outcome [15] | Potency [16] | max response [17] -6.36%
6.82%: max response [18]
-4.54%: max response [1]
